{"source": "ChEMBL document CHEMBL3988442", "about": "“University of Dundee, Small-Polar-MMV Screening Library” (2021)", "note": "In all, about 38,000 compounds went through this assay and about 1,200 (3.2%) showed an effect of 50% or more. The median lay at about -58%. The list comes from a sample in which strong results are over-represented; it also holds similar structures and randomly drawn compounds."}
{"system": "Plasmodium falciparum", "assay": "Calibr Malaria Delayed Death Assay SOP", "type": "functional, organism-based", "set-up": "scale not given: in the data most compounds retested in dose-response had high values", "conditions": "concentration 4.99e-06 (unit not given; other assays of the set use mol/L)", "units": {"Percent Effect": "%"}}
{"molecule": "c1ccc(COCC2CN(Cc3ccsc3)Cc3nccn3C2)nc1", "note": "(configuration not stated)", "Percent Effect": 1.035}
{"molecule": "CS(=O)(=O)NC(=O)c1nnn(-c2cccc(F)c2)c1C1CC1", "Percent Effect": -54.99}
{"molecule": "C=C(C)CN1CCN(CCC(=O)Nc2ccccc2C(N)=O)CC1", "Percent Effect": 11.76}
{"molecule": "COc1ccccc1CN(Cc1cccc(C)c1)C(=O)[C@@H](N)CC(=O)O", "Percent Effect": -17.66}
{"molecule": "COc1c[nH]c(C(=O)N2CCN(c3ccccc3)CC2)cc1=O", "Percent Effect": -92.19}
{"molecule": "O=C1CN(C(=O)c2cccc(C(F)(F)F)c2)CC(O)CN1CC1CC1", "note": "(configuration not stated)", "Percent Effect": -23.92}
{"molecule": "C[C@@H]1CN(Cc2cc(C3CCCCC3)no2)CC[C@]1(C)O", "Percent Effect": -5.788}
{"molecule": "Cc1cc(C)nc(N2CCC(c3cncc(-n4ccnc4)n3)CC2)n1", "Percent Effect": -62.28}
{"molecule": "CCn1c(SCC(=O)O)nnc1C(C)NC(=O)c1ccc(Cl)cc1", "note": "(configuration not stated)", "Percent Effect": -146.1}
{"molecule": "Cc1nc(C(=O)N2CCN(S(C)(=O)=O)CC2)c(-c2ccccc2)s1", "Percent Effect": -18.55}
{"molecule": "Cc1cnc(N2CCC3(CC2)CC3CN(C)Cc2cccnc2)nc1.O=C(O)C(F)(F)F.O=C(O)C(F)(F)F", "note": "(configuration not stated)", "Percent Effect": -34.71}
{"molecule": "COc1ccccc1CN(Cc1cccnc1)CC1CCCO1.O=C(O)CC(O)(CC(=O)O)C(=O)O", "note": "(configuration not stated)", "Percent Effect": -1.656}
{"molecule": "CO[C@@H]1CCN(Cc2cccs2)[C@@H]2CN(Cc3ccncc3)C[C@@H]21.O=C(O)C(F)(F)F.O=C(O)C(F)(F)F.O=C(O)C(F)(F)F", "Percent Effect": 52.08}
{"molecule": "Cc1cc(CN2C[C@H]3CCC[C@@]3(COCc3csc(C)n3)C2)no1.O=C(O)C(F)(F)F", "Percent Effect": 11.53}
{"molecule": "Cc1ccc(CNC(CN2CCN(C)CC2)c2ccccc2)cc1C", "note": "(configuration not stated)", "Percent Effect": -112.6}
{"molecule": "CC(=O)N1CCC2(CC1)C(=O)N(c1cccnc1)c1ccc(F)cc12", "Percent Effect": -45.42}
{"molecule": "COc1ccc(OC)c(C(C)NS(=O)(=O)c2cn(C)nc2C)c1", "note": "(configuration not stated)", "Percent Effect": -72.91}
{"molecule": "O=C(COc1coc(CN2CCCCC2)cc1=O)Nc1cccc(Cl)c1", "Percent Effect": -36.85}
{"molecule": "Cc1nnn2c1COC(CNC(=O)c1cccn1C)C2", "note": "(configuration not stated)", "Percent Effect": -28}
{"molecule": "CN1CCN(C2CCN(CCOc3ccccc3F)CC2)C1=O", "Percent Effect": -15.81}
{"molecule": "COCC1CC2(CCN(C(=O)c3ccccc3C)CC2)CN1C(C)C.O=C(O)C(F)(F)F", "note": "(configuration not stated)", "Percent Effect": -58.35}
{"molecule": "O=C(Cc1ccc2c(c1)OCCO2)NC1CCCC1", "Percent Effect": -102.8}
{"molecule": "Cc1cc(CN2CCC(CNS(=O)(=O)c3c(C)noc3C)CC2)c(C)o1", "Percent Effect": 26.64}
{"molecule": "Cc1cc(CN2CCCC2)cc(Oc2ccc3c(c2)CC(CN)O3)c1", "note": "(configuration not stated)", "Percent Effect": 26.4}
{"molecule": "Cc1c(C)n(Cc2ccccn2)c2nc3c(c(N)c12)CCCCCC3", "Percent Effect": 58.63}
{"molecule": "c1ccc(C2(CNCc3cnc(N4CCOCC4)nc3)CC2)cc1", "Percent Effect": -24.34}
{"molecule": "CCN(CC)C(=O)C1CCCN(CC(=O)Nc2c(C)nn(CC)c2C)C1", "note": "(configuration not stated)", "Percent Effect": -43.93}
{"molecule": "c1ccc(-n2nnnc2NCc2ccc3c(c2)OCO3)cc1", "Percent Effect": -79.7}
{"molecule": "Cc1ccccc1N1CCN(c2nc(N(C)C)nc3c2CCNC3)CC1", "Percent Effect": 36.34}
{"molecule": "Cc1ncc(CN2CCCC2)c2cc(C(=O)c3ccc(Br)cc3)oc12.Cl", "Percent Effect": 66.17}
{"molecule": "CC(C)[C@@H]1CN(C(=O)C2(c3ccccc3)CCN(C)CC2)C[C@H]1N(C)C", "Percent Effect": 83.06}
{"molecule": "CN1CCC(N(Cc2ccco2)S(=O)(=O)c2cc(Br)ccc2Br)CC1", "Percent Effect": 75.01}
